Results from PubChem BioAssay AID1159580 (chemical genetic matrix, 2015).
“And” between values parts separate entries of the source, which are not always exact repeats. Identical values can stand only once. Hit rate of the full screen: of about 5,500 compounds, about 2,000 (36%) were called active. About 18% were inconclusive and are not listed. Rule as the data show it: active = normalized growth mostly below about 0.91 (no sharp cut-off); inconclusive = no clear call, values can overlap the other calls; inactive = mostly above about 0.92. The list shows a part of the results.

Assay: chemical genetic growth profiling, strain panel (AID 1159580);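 also: tested at 20 µM; growth read once vehicle control cultures reached saturation at 30 °C; 1 = growth at the plate median or of vehicle wells; lower values mean less growth of the strain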
Conditions: S. cerevisiae deletion strains, growth OD

Measured: normalized growth

COc1c(O)cccc1O
inactive: locus YAL013W, strain DEP1, hits give low values 0.993 | locus YAL021C, strain ccr4, hits give low values 0.997 | locus YAL026C, strain drs2, hits give low values 1.04 | locus YAL030W, strain snc1, hits give low values 1.02 | locus YBL061C, strain skt5, hits give low values 1.02 | locus YBR009C, strain hhf1, hits give low values 1.01 | locus YBR021W, strain FUR4, hits give low values 1.04 | locus YBR023C, strain chs3, hits give low values 1.02 | locus YBR171W, strain sec66, hits give low values 1.03 | locus YBR229C, strain ROT2, hits give low values 1.01 | locus YBR231C, strain swc5, hits give low values 1.03 | locus YBR279W, strain paf1, hits give low values 1.02 | locus YCL011C, strain gbp2, hits give low values 1.04 | locus YCL016C, strain dcc1, hits give low values 1.02 | locus YCL029C, strain bik1, hits give low values 1.01 | locus YCL061C, strain MRC1, hits give low values 1.02 | locus YCL069W, strain vba3, hits give low values 1.03 | locus YCR088W, strain abp1, hits give low values 1.02 | locus YDL005C, strain med2, hits give low values 1.03 | locus YDL035C, strain GPR1, hits give low values 1.02 | locus YDL040C, strain nat1, hits give low values 1.01 | locus YDL074C, strain BRE1, hits give low values 1.09 | locus YDL101C, strain DUN1, hits give low values 1.01 | locus YDL134C, strain PPH21, hits give low values 1.06 | locus YDL185W, strain tfp1, hits give low values 1.02 | locus YDL192W, strain arf1, hits give low values 1.04 | locus YDR001C, strain nth1, hits give low values 1.02 | locus YDR069C, strain doa4, hits give low values 1.02 | locus YDR101C, strain arx1, hits give low values 1 | locus YDR137W, strain rgp1, hits give low values 1.04 | locus YDR150W, strain NUM1, hits give low values 0.999 | locus YDR159W, strain sac3, hits give low values 1.02 | locus YDR162C, strain NBP2, hits give low values 1.03 | locus YDR195W, strain ref2 1.02 | locus YDR297W, strain sur2, hits give low values 1.05 | locus YDR318W, strain mcm21, hits give low values 1.03 | locus YDR334W, strain swr1, hits give low values 1.03 | locus YDR335W, strain msn5, hits give low values 1.03 | locus YDR388W, hits give low values 0.996 | locus YDR392W, strain spt3, hits give low values 1.02 | locus YDR502C, strain sam2, hits give low values 1.03 | locus YEL003W, strain gim4, hits give low values 1.02 | locus YEL037C, strain rad23, hits give low values 1.02 | locus YEL061C, strain CIN8 (second series), hits give low values 1.02 | locus YEL061C, strain CIN8, hits give low values 0.973 | locus YER015W, strain faa2, hits give low values 1.02 | locus YER016W, strain bim1, hits give low values 1.02 | locus YER110C, hits give low values 1.02 | locus YER111C, strain swi4, hits give low values 1.02 | locus YER155C, strain BEM2 (second series), hits give low values 1.01 | locus YER155C, strain BEM2, hits give low values 0.997 | locus YER167W, strain BCK2, hits give low values 0.98 | locus YFR010W, strain ubp6, hits give low values 1.03 | locus YGL078C, strain dbp3, hits give low values 1.04 | locus YGL086W, strain mad1, hits give low values 1.03 | locus YGL167C, strain pmr1, hits give low values 1.03 | locus YGL173C, strain kem1, hits give low values 1.02 | locus YGL227W, strain vid30, hits give low values 1.02 | locus YGL240W, strain doc1, hits give low values 1.02 | locus YGL248W, strain PDE1, hits give low values 1.04 | locus YGL253W, strain hxk2, hits give low values 1.05 | locus YGR135W, strain pre9, hits give low values 1.04 | locus YGR252W, strain gcn5, hits give low values 1.13 | locus YHR013C, strain ard1, hits give low values 1.04 | locus YHR027C, strain rpn1, hits give low values 1.02 | locus YHR030C, strain SLT2, hits give low values 1.01 and 1.06 | locus YHR079C, strain IRE1 (second series), hits give low values 1.01 | locus YHR079C, strain IRE1, hits give low values 1.05 | locus YHR094C, strain hxt1, hits give low values 1.01 | locus YHR129C, strain ARP1, hits give low values 0.99 | locus YHR142W, strain chs7, hits give low values 1.07 | locus YHR200W, strain rpn10, hits give low values 1.02 | locus YIL066C, strain RNR3, hits give low values 1.01 | locus YIL073C, strain SPO22, hits give low values 1.14 | locus YIL125W, strain kgd1, hits give low values 1 | locus YIR030C, strain dcg1, hits give low values 1.02 | locus YJL092W, strain hpr5, hits give low values 1.02 | locus YJL095W, strain BCK1 (second series), hits give low values 1.02 | locus YJL095W, strain BCK1, hits give low values 1.11 and 1.04 | locus YJL115W, strain asf1, hits give low values 1.04 | locus YJL129C, strain trk1, hits give low values 1.06 | locus YJL134W, strain LCB3, hits give low values 0.999 | locus YJL154C, strain vps35, hits give low values 1.02 | locus YJL164C, strain tpk1, hits give low values 1.02 | locus YJL166W, strain qcr8, hits give low values 1.03 | locus YJL168C, strain set2, hits give low values 1.01 | locus YJL187C, strain SWE1 (second series), hits give low values 1.03
